From ChEMBL document CHEMBL3988442, “University of Dundee, Small-Polar-MMV Screening Library” (2021)
About 13,000 (27%) of roughly 48,000 compounds showed an effect of 50% or more. The list shows a part of the results.

What follows are molecules tested on Wolbachia pipientis (assay: Anti-Wolbachia Cell-Based Screen). Conditions: 5 µM.
Format: functional
Set-up: scale not given: in the data most compounds retested in dose-response had high values
In the case of Cn1ccc(CN2CCC(NC(=O)Cc3ccccc3)CC2)cc1=O, the “Percent Effect” value is reported as -4.576%.
In the case of O=S(=O)(CCN1CCCC1Cn1cncn1)c1ccccc1 (stereo unspecified), the “Percent Effect” value is reported as 102.1%.
CCCS(=O)(=O)N1CCN(c2cc(-n3cnc(C)c3C)nc(C)n2)CC1 was tested, and the “Percent Effect” value was 2.706%.
For COc1cc(N2CC[C@@H]3O[C@H](C(=O)N(C)C)C[C@@H]32)ncn1.O=C(O)C(F)(F)F, the “Percent Effect” value was 99.56%.
In the case of CN(C)C1CCN(C(=O)c2cccc(S(=O)(=O)NCC3(C)COC3)c2)C1 (stereo unspecified), the “Percent Effect” value is reported as 24.95%.
With CCC(C)N1CCc2c(C(=O)N(C)Cc3ccccn3)nn(C)c2C1 (stereo unspecified) the “Percent Effect” value was -11.92%.
With O=C(NCCn1cnnc1C1CC1)c1c(O)cc(F)cc1F the “Percent Effect” value was 120%.
With O=C(C1CCCCN1Cc1nc(-c2ccco2)no1)N1CCCC1 (stereo unspecified) the “Percent Effect” value was -6.382%.
CCOc1ccc(NC(=O)NCC(C)(O)c2cccs2)cc1 (stereo unspecified) was tested, and the “Percent Effect” value was 123.8%.
For COc1cc(CN2CCCCCC2c2cccs2)cc(OC)c1O (stereo unspecified), the “Percent Effect” value was 139%.
CC(=O)N1CC[C@@H]2CN(Cc3ccncc3)S(=O)(=O)[C@@H]2CC1.O=C(O)C(F)(F)F was tested, and the “Percent Effect” value was -10.18%.
In the case of CN1CCCC2(CCN(C(=O)Cn3ncc4ccccc4c3=O)C2)C1=O (stereo unspecified), the “Percent Effect” value is reported as 88.86%.
With O=C(CSCCN1CCOCC1)N1CCCCCC1 the “Percent Effect” value was 88.11%.
With Cc1ccccc1NC(=O)NCC(C)(O)c1cccs1 (stereo unspecified) the “Percent Effect” value was 117.7%.
In the case of CCc1[nH]c2c(CNC(=O)C3CCC(=O)NC3)cc(C)cc2c1C (stereo unspecified), the “Percent Effect” value is reported as -3.367%.
CCC(NC(=O)C(C)(C)C)c1ccccc1C (stereo unspecified) was tested, and the “Percent Effect” value was 109.5%.
With O=C(Nc1ccnc2ccnn12)c1ccc(NC2CC2)nc1 the “Percent Effect” value was -6.003%.
COc1ccc(NCc2c[nH]nc2-c2cccnc2)cc1 was tested, and the “Percent Effect” value was -7.559%.
In the case of CS(=O)(=O)N1CCCC(C(=O)Nc2cnn(Cc3ccc(F)cc3)c2)C1 (stereo unspecified), the “Percent Effect” value is reported as 99.84%.
In the case of Cc1nccc(-c2ccccc2)c1C(=O)N1CC[C@](C)(O)C(C)(C)C1, the “Percent Effect” value is reported as -0.4275%.
With O=C(c1cnc(COc2ccccc2)nc1O)N1CCC(F)(F)CC1 the “Percent Effect” value was 10.39%.
COc1ccc(CN2C[C@@H]3CCCO[C@@H]3[C@H](NC(=O)CC3CC3)C2)cc1 was tested, and the “Percent Effect” value was -5.236%.
In the case of O=C(NS(=O)(=O)c1ccc2c(c1)CCC2)C1COCCO1 (stereo unspecified), the “Percent Effect” value is reported as -6.627%.
CC(NCCn1c(=O)oc2ccccc21)c1ccccn1 (stereo unspecified) was tested, and the “Percent Effect” value was -1.92%.
With CN(C)CCCN1CC2(CCN(C(=O)C3(C)CCCCO3)CC2)OC1=O (stereo unspecified) the “Percent Effect” value was 3.267%.
CN1CCc2c(NC(=O)NCc3ccccc3Cl)cccc21 was tested, and the “Percent Effect” value was -4.639%.
With CCN(CC1CCOC1)C(=O)c1nc(-c2ccco2)sc1C (stereo unspecified) the “Percent Effect” value was 14.29%.
In the case of N#CC1CCCN(c2nc(-c3ccccc3)nc3c2CCNCC3)C1 (stereo unspecified), the “Percent Effect” value is reported as 6.584%.
With CN1C[C@@H](C(=O)NC(C)(C)C)[C@@]2(COc3ccc(F)cc3C2=O)C1 the “Percent Effect” value was 107.1%.
For CCCC(=O)NCC1CCCN(Cc2cc(C)c(C)o2)C1 (stereo unspecified), the “Percent Effect” value was -7.568%.
With CCc1nc(CN2CCCN(C(=O)c3c(C)noc3C)CC2)cs1 the “Percent Effect” value was -12.93%.
With COc1cccc(C(=O)NCc2ccccc2S(=O)(=O)N(C)C)c1 the “Percent Effect” value was 16.54%.
For N[C@H]1CN(S(=O)(=O)N2CCCCCC2)C[C@@H]1c1ccccc1, the “Percent Effect” value was 3.796%.
With CC1CCC(O)(CN2CCN(CCNC(=O)C3CCC3)CC2)CC1 (stereo unspecified) the “Percent Effect” value was 8.242%.
CCCc1nnc(NC2CCN(CCO)CC2)o1 was tested, and the “Percent Effect” value was -14.34%.
In the case of Cc1cccc(N2CC3(CCN(S(=O)(=O)c4ccccc4)C3)CC2=O)c1 (stereo unspecified), the “Percent Effect” value is reported as -6.441%.
CN1CCN(C[C@@H]2OC[C@H]3CN(Cc4cccc(F)c4)CC[C@H]32)CC1.O=C(O)C(F)(F)F.O=C(O)C(F)(F)F.O=C(O)C(F)(F)F was tested, and the “Percent Effect” value was -7.407%.
For O=C(NCCn1ccnc1)c1cccc(F)c1, the “Percent Effect” value was 6.195%.
For CN(Cc1ccc(F)cc1)C(=O)NCc1nnc2n1CCCCC2, the “Percent Effect” value was -12.53%.
Cc1cccc(CNC2(CCO)CCOCC2)c1C was tested, and the “Percent Effect” value was -7.231%.
In the case of CC(C)c1noc(CN2CCN(C(=O)c3ccncc3F)CC2)n1, the “Percent Effect” value is reported as 113.2%.
For N#Cc1c(Cl)nsc1NCc1ccc(N2CCC(CO)CC2)cc1, the “Percent Effect” value was -1.187%.
With CCN(CC)C(=O)CSc1ncc[nH]1 the “Percent Effect” value was 45.3%.
With Cc1nccn1C1CCCN(C(=O)Cn2ccc(=O)n(C)c2=O)C1 (stereo unspecified) the “Percent Effect” value was -5.053%.
With CC(c1ccccc1Cl)N(C(=O)CSCC(N)=O)C1CC1 (stereo unspecified) the “Percent Effect” value was -12.69%.
In the case of CN(CCn1ccc2ccccc21)C(=O)Cc1nnn[nH]1, the “Percent Effect” value is reported as -2.882%.
N#Cc1ccccc1CN1CCC(c2nccn2CC(N)=O)CC1 was tested, and the “Percent Effect” value was -2.764%.
For CC(C)CN(Cc1ccccn1)Cc1ccccc1C(=O)O, the “Percent Effect” value was -7.566%.
With CCOC[C@@]12CCC[C@@H]1CN(C(=O)c1ccc(OC)cc1)C2 the “Percent Effect” value was 116.5%.
In the case of c1cc(C2CCN(Cc3ccc4c(c3)OCO4)CC2)ccn1, the “Percent Effect” value is reported as 106.9%.
For CCCN1CCCn2c(nc(CNC(=O)c3ccsc3)cc2=O)C1.O=C(O)C(F)(F)F, the “Percent Effect” value was -11.31%.
With Cc1ncccc1NC(=O)c1nc2c(n1C)CCN(C(=O)C1CC1)C2 the “Percent Effect” value was 102%.
For CC(=O)N1[C@@H](C(=O)NCC2CC2)C[C@@H]2CN(Cc3nccs3)C[C@@H]21.O=C(O)C(F)(F)F, the “Percent Effect” value was 88.62%.
In the case of CCOCCCn1c(NC(=O)c2ccc(C)nc2)nc2ccccc21, the “Percent Effect” value is reported as 6.919%.
With CCC(CC)C(=O)NCCC(=O)N1CCN(c2ccccn2)CC1 the “Percent Effect” value was 117%.
In the case of Cc1nccn1-c1cccc(C2CCCN(C(=O)c3cc[nH]n3)C2)n1 (stereo unspecified), the “Percent Effect” value is reported as 5.97%.
Cc1cccc(CNCC2COC3(CCCC3)O2)c1C (stereo unspecified) was tested, and the “Percent Effect” value was -2.633%.
In the case of Cc1nccc(-c2cccc(NCC(=O)N3CCCCCCC3)c2)n1, the “Percent Effect” value is reported as 4.13%.
CN1CCN(c2ccc(NS(=O)(=O)c3ccc(Br)s3)cc2C(=O)O)CC1 was tested, and the “Percent Effect” value was 107.3%.
In the case of O=C(c1cccc2c1OCO2)N1CCCC(n2ccnc2)C1 (stereo unspecified), the “Percent Effect” value is reported as 115.9%.
For c1cnnc(N2CCCC2CNCc2nc(-c3ccsc3)no2)c1 (stereo unspecified), the “Percent Effect” value was 0.4887%.
In the case of CCCn1ncc(CN2C[C@@H]3CCCN3C[C@@H]2CCSC)c1C, the “Percent Effect” value is reported as -13.92%.
In the case of O=C(NCC(O)c1ccc(F)cc1F)c1cccc(F)c1 (stereo unspecified), the “Percent Effect” value is reported as -1.094%.
With Nc1ccnn1C1CCN(Cc2ccccc2)C1 (stereo unspecified) the “Percent Effect” value was -4.351%.
With CCc1noc(C)c1C(=O)Nc1cnn(CC(=O)NC2CCCC2)c1 the “Percent Effect” value was 1.161%.
With CCCS(=O)(=O)N1CCCC(c2nc(-c3ccccc3)c[nH]2)C1 (stereo unspecified) the “Percent Effect” value was 7.84%.
With c1cc(CN2CCCC(c3noc(C4CC4)n3)C2)no1 (stereo unspecified) the “Percent Effect” value was 4.824%.
For Cc1c[nH]c(C2CCCN2C(=O)CCc2c(C)n[nH]c2C)n1 (stereo unspecified), the “Percent Effect” value was 109.7%.
In the case of CCC(C)N(Cc1ccsc1)C(=O)c1ccc2[nH]nnc2c1 (stereo unspecified), the “Percent Effect” value is reported as 109%.
For CC(=O)N(C)CC(=O)NC1(c2ccc(Br)cc2)CC1, the “Percent Effect” value was -3.81%.
Cc1ccc(-c2ccnc(N[C@H]3COC[C@@H]3N3CCCCC3)n2)c(C)n1 was tested, and the “Percent Effect” value was 10.8%.
For Cc1nnc([C@@H]2CCO[C@@H]3CCN(C(=O)Cc4ccccn4)C[C@@H]32)o1, the “Percent Effect” value was -1.99%.
O=c1cc(Cn2ccnc2)nc2n1CCCN(Cc1ccsc1)C2 was tested, and the “Percent Effect” value was 9.464%.
For N#Cc1cccc(CN(CC(=O)N2CCCC2)CC2CCCO2)c1 (stereo unspecified), the “Percent Effect” value was 11.29%.
With NC(=O)C1CCN(C(=O)c2ccccc2OCc2ccccc2Cl)CC1 the “Percent Effect” value was 5.008%.
Cc1cnc(N2CCC3(CCC(C(=O)NC(C)C)OC3)CC2)nc1 (stereo unspecified) was tested, and the “Percent Effect” value was -9.523%.
For CN(C(=O)c1ccc(C#N)cc1)C1CCN(c2ccccn2)CC1, the “Percent Effect” value was 4.986%.
With CCCOC1CCCN(C(=O)c2ccnc(N3CCN(C)CC3)c2)C1 (stereo unspecified) the “Percent Effect” value was -2.412%.
With Cc1cc(CN2CCC(N(C)Cc3nnc(C4CC4)n3C)C2)on1 (stereo unspecified) the “Percent Effect” value was 124.1%.
For Cc1noc(C)c1-c1cccc(C2CCN(CC(=O)N(C)C)CC2)n1, the “Percent Effect” value was 159.5%.
For CC(C)Nc1cc(N2CCC(n3cc(C4CCCC4)nn3)CC2)ncn1, the “Percent Effect” value was 92.63%.
For O=C(C1CC2(CCNCC2)CN1)N1CCN(c2cccc(Cl)c2Cl)CC1 (stereo unspecified), the “Percent Effect” value was 3.67%.
O=C1CC(c2ccccc2)c2cnn(C3CCCC3)c2N1 (stereo unspecified) was tested, and the “Percent Effect” value was 5.906%.
Cc1nc2c(s1)C(N(C)C(=O)NCCCC(C)(C)CO)CCC2 (stereo unspecified) was tested, and the “Percent Effect” value was -8.844%.
For O=C(O)C(F)(F)F.O=C1[C@H]2CN(C3CCOCC3)C[C@H]2CN1Cc1cccc(F)c1, the “Percent Effect” value was -0.9945%.
CN(C)Cc1ccc(C(=O)N2CCCC(n3cccn3)C2)cc1 (stereo unspecified) was tested, and the “Percent Effect” value was 13.31%.
For COCc1cnc2n1CCN(C1CCCC1)C2C.O=C(O)C(F)(F)F (stereo unspecified), the “Percent Effect” value was 11.21%.
With Cc1ccsc1C(=O)N1CC(C(=O)NC(C)C)C2(CCOCC2)C1 (stereo unspecified) the “Percent Effect” value was 2.071%.
For CCC(Nc1nc(CCN)nc2ccccc12)c1cc(C)ccn1 (stereo unspecified), the “Percent Effect” value was 5.857%.
CN1CCCc2cc(-c3cncn3CCNC3CCS(=O)(=O)C3)ccc21.Cl (stereo unspecified) was tested, and the “Percent Effect” value was 82.25%.
In the case of CCc1ccc2c(C3CN(S(C)(=O)=O)C3)ncn2c1, the “Percent Effect” value is reported as 15.67%.
For Cc1ccc2c(c1)C(NCc1ncnn1C)CC2 (stereo unspecified), the “Percent Effect” value was -32.91%.
With Cc1noc(C)c1CN1C[C@@H](N(C)Cc2ccco2)[C@H]2OCCC[C@H]21.O=C(O)C(F)(F)F.O=C(O)C(F)(F)F the “Percent Effect” value was 12.06%.
With COCC1CN(C(=O)c2ccco2)Cc2cn(C)nc21.O=C(O)C(F)(F)F (stereo unspecified) the “Percent Effect” value was -0.009633%.
With O=C(C1=CCCC1)N1C[C@H](OCc2cccnc2)[C@H]2OCCC[C@H]21 the “Percent Effect” value was -3.807%.
In the case of O=C(CCNc1ncccn1)N1CCC(Nc2cccnn2)CC1, the “Percent Effect” value is reported as 106.9%.
